Measurements: the supplement of paper PMC6411743
± gives the standard deviation of the averaged measurements. The full data set covers some 6,200 targets. This sample favours those with the largest changes.

Compound: Nc1ncnc2c1ncn2[C@@H]1O[C@H](COP(=O)(O)OP(=O)(O)NP(=O)(O)O)[C@@H](O)[C@H]1O [adenylyl imidodiphosphate]
Assay: NP40-soluble protein abundance relative to vehicle (solubility fold change) (ratio); higher = more soluble protein in presence of AMP-PNP
How it was run: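 Data come from three independent experiments in which Dounce-homogenised Jurkat crude lysate was treated at eight concentrations from 0.1 to 10 mM. Treatment ran 10 min at room temperature and then 3 min at 37 °C, after which 0.8% NP40 and benzonase were added for 60 min at 4 °C before ultracentrifugation. The supernatant underwent TMT labelling and LC-MS/MS, and vsn-normalised intensities were expressed as fold change against the detergent-processed vehicle in each replicate.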

Sequence of UniProt Q96PE7 (Q96PE7 whole entry): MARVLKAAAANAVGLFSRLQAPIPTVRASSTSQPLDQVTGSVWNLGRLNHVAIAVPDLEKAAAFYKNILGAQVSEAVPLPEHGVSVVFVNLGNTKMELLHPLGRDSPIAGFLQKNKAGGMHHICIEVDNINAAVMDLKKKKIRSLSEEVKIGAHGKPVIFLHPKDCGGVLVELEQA
Sequence of UniProt Q9Y508 (Q9Y508 whole entry): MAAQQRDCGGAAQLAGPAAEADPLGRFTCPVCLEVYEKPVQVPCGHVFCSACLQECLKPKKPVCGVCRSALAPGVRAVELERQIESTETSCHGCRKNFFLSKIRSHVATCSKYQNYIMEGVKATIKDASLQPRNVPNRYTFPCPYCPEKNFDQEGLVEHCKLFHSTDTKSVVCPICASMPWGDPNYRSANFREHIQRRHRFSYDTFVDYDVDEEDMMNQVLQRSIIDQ
Sequence of UniProt Q9ULE6 (Q9ULE6 whole entry): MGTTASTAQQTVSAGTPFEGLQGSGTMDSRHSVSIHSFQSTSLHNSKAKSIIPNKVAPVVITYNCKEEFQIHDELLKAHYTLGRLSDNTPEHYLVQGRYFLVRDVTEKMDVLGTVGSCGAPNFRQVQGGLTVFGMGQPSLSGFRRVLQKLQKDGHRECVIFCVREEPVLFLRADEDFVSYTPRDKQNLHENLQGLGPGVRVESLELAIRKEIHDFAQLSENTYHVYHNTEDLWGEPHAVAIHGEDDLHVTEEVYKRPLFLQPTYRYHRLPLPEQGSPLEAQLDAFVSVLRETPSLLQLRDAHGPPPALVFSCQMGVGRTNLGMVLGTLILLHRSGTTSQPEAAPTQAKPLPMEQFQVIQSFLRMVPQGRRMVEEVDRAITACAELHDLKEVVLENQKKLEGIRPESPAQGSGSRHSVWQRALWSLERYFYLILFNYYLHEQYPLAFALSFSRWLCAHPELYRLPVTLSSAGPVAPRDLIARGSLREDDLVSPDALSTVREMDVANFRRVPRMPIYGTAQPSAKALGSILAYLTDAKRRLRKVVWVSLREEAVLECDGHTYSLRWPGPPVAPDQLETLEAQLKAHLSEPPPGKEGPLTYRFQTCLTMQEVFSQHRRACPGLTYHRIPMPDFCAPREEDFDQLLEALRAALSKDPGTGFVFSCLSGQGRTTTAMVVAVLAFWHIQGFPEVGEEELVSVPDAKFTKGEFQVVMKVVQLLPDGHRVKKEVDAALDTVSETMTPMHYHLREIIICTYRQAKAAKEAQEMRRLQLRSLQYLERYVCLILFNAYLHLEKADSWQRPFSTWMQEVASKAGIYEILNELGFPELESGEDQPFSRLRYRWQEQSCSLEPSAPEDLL
Sequence of UniProt Q9P2R7 (Q9P2R7 whole entry): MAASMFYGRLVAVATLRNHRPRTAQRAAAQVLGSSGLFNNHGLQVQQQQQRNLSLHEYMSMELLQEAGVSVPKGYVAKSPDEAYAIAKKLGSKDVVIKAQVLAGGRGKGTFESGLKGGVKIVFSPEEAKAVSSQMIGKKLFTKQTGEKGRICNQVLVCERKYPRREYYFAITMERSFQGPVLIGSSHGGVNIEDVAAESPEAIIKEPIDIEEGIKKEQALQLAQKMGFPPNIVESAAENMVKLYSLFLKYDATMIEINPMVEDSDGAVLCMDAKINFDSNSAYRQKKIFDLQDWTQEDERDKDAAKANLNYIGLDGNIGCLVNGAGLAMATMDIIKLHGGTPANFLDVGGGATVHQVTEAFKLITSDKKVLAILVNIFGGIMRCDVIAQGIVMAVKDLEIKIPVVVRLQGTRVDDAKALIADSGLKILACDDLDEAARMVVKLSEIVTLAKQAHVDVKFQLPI
Sequence of UniProt Q9Y2A7 (Q9Y2A7 whole entry): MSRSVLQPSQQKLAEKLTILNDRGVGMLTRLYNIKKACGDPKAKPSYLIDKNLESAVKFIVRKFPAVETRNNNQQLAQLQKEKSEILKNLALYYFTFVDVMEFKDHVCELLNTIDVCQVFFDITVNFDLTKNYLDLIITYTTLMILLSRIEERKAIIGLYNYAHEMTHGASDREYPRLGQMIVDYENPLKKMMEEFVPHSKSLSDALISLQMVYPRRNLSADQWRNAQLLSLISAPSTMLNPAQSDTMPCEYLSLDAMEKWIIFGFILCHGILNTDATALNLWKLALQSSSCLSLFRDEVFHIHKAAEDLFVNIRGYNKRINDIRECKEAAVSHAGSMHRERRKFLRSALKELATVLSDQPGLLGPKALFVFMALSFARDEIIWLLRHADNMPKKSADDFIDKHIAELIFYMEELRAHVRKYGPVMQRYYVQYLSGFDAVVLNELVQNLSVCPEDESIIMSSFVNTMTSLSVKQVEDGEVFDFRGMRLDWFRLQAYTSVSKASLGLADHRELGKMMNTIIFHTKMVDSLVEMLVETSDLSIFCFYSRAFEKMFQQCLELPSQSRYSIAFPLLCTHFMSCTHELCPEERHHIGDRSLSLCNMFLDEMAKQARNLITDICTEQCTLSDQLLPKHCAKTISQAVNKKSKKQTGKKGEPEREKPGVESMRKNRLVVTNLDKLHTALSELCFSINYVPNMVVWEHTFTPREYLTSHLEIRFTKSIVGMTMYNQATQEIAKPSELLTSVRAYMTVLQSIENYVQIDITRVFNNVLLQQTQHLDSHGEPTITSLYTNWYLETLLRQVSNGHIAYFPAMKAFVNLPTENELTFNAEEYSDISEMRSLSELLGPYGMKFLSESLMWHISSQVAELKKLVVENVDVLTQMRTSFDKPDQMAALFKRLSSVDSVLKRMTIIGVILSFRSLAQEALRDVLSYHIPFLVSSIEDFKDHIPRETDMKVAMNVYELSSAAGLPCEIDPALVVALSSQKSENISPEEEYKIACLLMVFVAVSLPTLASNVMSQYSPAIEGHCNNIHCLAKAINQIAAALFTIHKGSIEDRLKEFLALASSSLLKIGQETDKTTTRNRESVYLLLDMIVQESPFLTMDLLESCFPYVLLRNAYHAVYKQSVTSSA
Sequence of UniProt Q9Y5B9 (Q9Y5B9 whole entry): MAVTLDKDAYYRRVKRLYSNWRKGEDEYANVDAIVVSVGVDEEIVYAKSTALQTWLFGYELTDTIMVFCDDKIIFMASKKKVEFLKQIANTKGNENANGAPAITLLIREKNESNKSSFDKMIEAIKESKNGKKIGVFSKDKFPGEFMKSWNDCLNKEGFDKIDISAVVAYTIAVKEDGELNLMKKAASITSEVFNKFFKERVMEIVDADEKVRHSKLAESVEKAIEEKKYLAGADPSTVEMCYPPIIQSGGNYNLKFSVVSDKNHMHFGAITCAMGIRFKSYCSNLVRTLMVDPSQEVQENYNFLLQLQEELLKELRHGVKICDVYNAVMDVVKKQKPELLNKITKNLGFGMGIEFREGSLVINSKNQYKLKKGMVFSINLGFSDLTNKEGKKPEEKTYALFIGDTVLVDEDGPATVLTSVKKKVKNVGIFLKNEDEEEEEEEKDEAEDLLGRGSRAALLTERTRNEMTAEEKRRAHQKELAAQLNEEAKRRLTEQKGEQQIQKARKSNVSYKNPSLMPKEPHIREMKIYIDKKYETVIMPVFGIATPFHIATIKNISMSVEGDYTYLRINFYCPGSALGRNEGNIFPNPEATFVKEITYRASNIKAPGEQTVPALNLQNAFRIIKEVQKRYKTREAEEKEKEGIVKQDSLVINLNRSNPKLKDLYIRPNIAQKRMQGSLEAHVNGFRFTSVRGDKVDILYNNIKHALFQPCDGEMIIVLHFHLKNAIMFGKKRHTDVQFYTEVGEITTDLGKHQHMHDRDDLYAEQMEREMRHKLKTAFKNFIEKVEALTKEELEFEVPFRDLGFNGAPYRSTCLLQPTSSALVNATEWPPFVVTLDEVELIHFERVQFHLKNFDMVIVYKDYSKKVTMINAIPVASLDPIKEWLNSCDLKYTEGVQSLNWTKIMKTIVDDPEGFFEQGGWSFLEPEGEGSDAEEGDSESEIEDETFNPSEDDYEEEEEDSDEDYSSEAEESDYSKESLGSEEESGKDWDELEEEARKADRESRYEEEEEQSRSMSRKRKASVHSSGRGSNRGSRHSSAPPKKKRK
Sequence of UniProt Q9NVM9 (Q9NVM9 whole entry): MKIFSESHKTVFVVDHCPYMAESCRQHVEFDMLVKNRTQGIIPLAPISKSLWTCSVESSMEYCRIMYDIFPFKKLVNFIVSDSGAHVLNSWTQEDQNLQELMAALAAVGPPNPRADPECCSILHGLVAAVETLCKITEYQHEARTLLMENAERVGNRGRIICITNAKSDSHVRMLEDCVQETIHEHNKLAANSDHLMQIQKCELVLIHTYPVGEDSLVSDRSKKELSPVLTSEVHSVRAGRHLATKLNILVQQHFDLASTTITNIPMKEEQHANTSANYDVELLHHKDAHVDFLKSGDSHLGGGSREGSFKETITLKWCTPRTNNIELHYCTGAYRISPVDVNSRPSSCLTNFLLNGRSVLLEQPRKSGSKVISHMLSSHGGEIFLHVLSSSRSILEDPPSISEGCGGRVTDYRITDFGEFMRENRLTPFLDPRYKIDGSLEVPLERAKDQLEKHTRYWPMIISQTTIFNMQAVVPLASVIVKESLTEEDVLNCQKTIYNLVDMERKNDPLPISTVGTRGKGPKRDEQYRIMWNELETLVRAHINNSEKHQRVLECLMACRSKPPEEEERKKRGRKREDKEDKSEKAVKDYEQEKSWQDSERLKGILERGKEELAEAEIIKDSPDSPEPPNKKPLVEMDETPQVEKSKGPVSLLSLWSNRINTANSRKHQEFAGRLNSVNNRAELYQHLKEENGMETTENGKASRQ
Sequence of UniProt Q9Y320 (Q9Y320 whole entry): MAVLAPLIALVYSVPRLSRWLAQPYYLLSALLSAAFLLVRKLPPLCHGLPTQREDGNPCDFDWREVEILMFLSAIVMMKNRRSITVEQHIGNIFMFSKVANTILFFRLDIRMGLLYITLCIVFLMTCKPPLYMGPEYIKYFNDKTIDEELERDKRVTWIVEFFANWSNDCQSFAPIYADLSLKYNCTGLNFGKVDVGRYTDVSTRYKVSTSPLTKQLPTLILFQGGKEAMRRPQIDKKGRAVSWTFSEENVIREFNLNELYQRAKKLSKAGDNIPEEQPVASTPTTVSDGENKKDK

Target	NP40-soluble protein abundance (concentration: 1mM)	NP40-soluble protein abundance (concentration: 2mM)	NP40-soluble protein abundance (concentration: 4mM)	NP40-soluble protein abundance (concentration: 6mM)	NP40-soluble protein abundance (concentration: 8mM)	NP40-soluble protein abundance (concentration: 10mM)
PPCS (UniProt Q9HAB8)	1.03 ± 0.033	0.981 ± 0.038	1.01 ± 0.028	1.03 ± 0.02	1.03 ± 0.026	1.04 ± 0.021
ZNF48 (UniProt Q96MX3)	1.015 ± 0.0097	1.062 ± 0.0052	1.05 ± 0.033	1.06 ± 0.028	1.06 ± 0.017	1.12 ± 0.059
PARP12 (UniProt Q9H0J9)	0.982 ± 0.046	0.946 ± 0.042	1.01 ± 0.022	0.991 ± 0.015	1.04 ± 0.029	1.01 ± 0.023
NANS (UniProt Q9NR45)	0.981 ± 0.015	0.932 ± 0.043	0.939 ± 0.011	0.954 ± 0.015	0.948 ± 0.036	0.918 ± 0.027
THRAP3 (UniProt Q9Y2W1)	1.11 ± 0.014	1.23 ± 0.1	1.2 ± 0.034	1.31 ± 0.044	1.32 ± 0.028	1.41 ± 0.03
UniProt Q9Y4E8|Q9Y4E8-3	0.967 ± 0.013	0.963 ± 0.032	1.02 ± 0.041	1 ± 0.048	0.993 ± 0.065	1.01 ± 0.027
UniProt Q9UPT9|Q9UPT9-2	0.953 ± 0.022	0.953 ± 0.035	0.96 ± 0.025	0.922 ± 0.027	0.936 ± 0.021	0.922 ± 0.02
CCDC124 (UniProt Q96CT7)	1.13 ± 0.037	1.29 ± 0.15	1.35 ± 0.058	1.58 ± 0.12	1.86 ± 0.17	2.16 ± 0.25
RAB23 (UniProt Q9ULC3)	0.9714 ± 0.0024	0.9596 ± 0.0092	0.974 ± 0.029	1.01 ± 0.029	1.03 ± 0.044	1 ± 0.018
UniProt Q9BQ39|A0A087WVC1	1.22 ± 0.068	1.27 ± 0.062	1.35 ± 0.023	1.43 ± 0.04	1.52 ± 0.097	1.5 ± 0.14
UniProt Q9NQ29|Q9NQ29-3|Q9NQ29-2	1.02 ± 0.04	1.13 ± 0.12	1.11 ± 0.055	1.15 ± 0.027	1.15 ± 0.091	1.35 ± 0.098
UniProt Q9BZL4-4|Q9BZL4	1 ± 0.033	1.04 ± 0.036	1.01 ± 0.047	0.997 ± 0.023	0.978 ± 0.017	0.999 ± 0.015
MRPL9 (UniProt Q9BYD2)	1.04 ± 0.13	0.967 ± 0.13	1.03 ± 0.075	0.982 ± 0.09	1.01 ± 0.072	0.972 ± 0.15
REXO4 (UniProt Q9GZR2)	1.06 ± 0.047	1.09 ± 0.073	1.1 ± 0.038	1.17 ± 0.036	1.18 ± 0.039	1.21 ± 0.051
UniProt Q99828|Q99828-2	1.001 ± 0.0091	0.977 ± 0.03	0.993 ± 0.035	0.9794 ± 0.0058	0.949 ± 0.036	0.95 ± 0.025
WDR12 (UniProt Q9GZL7)	0.997 ± 0.017	0.928 ± 0.082	0.979 ± 0.011	1 ± 0.028	0.999 ± 0.016	0.94 ± 0.033
ATAD5 (UniProt Q96QE3)	1.03 ± 0.026	1.05 ± 0.046	1.08 ± 0.028	1.08 ± 0.031	1.08 ± 0.022	1.12 ± 0.045
SMARCD1 (UniProt Q96GM5)	1.01 ± 0.085	0.97 ± 0.12	1.03 ± 0.11	1.01 ± 0.12	1.03 ± 0.12	1.01 ± 0.12
UniProt Q9ULE6	0.981 ± 0.025	0.96 ± 0.013	1.01 ± 0.02	0.959 ± 0.027	0.957 ± 0.016	0.944 ± 0.025
PNKP (UniProt Q96T60)	1.02 ± 0.041	1.02 ± 0.054	1.1 ± 0.071	1.18 ± 0.021	1.23 ± 0.047	1.22 ± 0.079

Target	NP40-soluble protein abundance (concentration: 1mM)	NP40-soluble protein abundance (concentration: 2mM)	NP40-soluble protein abundance (concentration: 4mM)	NP40-soluble protein abundance (concentration: 6mM)	NP40-soluble protein abundance (concentration: 8mM)	NP40-soluble protein abundance (concentration: 10mM)
UniProt Q9Y320|Q9Y320-2	0.936 ± 0.038	0.89 ± 0.056	0.918 ± 0.036	0.952 ± 0.048	0.962 ± 0.04	0.95 ± 0.039
UniProt Q9H668	0.991 ± 0.028	0.97 ± 0.028	0.985 ± 0.027	0.995 ± 0.018	0.985 ± 0.044	0.963 ± 0.024
CPSF2 (UniProt Q9P2I0)	1.01 ± 0.016	1 ± 0.053	1.03 ± 0.027	1.03 ± 0.061	1.05 ± 0.035	1.07 ± 0.055
UniProt Q9UG63|Q9UG63-2	1.04 ± 0.06	1.15 ± 0.065	1.41 ± 0.054	1.82 ± 0.11	2.25 ± 0.15	2.54 ± 0.26
UniProt Q9NVM9	1.03 ± 0.027	1.02 ± 0.04	1.05 ± 0.033	1.02 ± 0.069	1.03 ± 0.075	1.03 ± 0.063
UTP11 (UniProt Q9Y3A2)	1.02 ± 0.026	1.04 ± 0.037	1.03 ± 0.025	1.05 ± 0.026	1.05 ± 0.018	1.08 ± 0.018
C9orf78 (UniProt Q9NZ63)	0.999 ± 0.047	1.03 ± 0.038	0.982 ± 0.055	0.971 ± 0.036	0.966 ± 0.034	0.939 ± 0.078
C16orf70 (UniProt Q9BSU1)	1.01 ± 0.056	0.978 ± 0.029	0.982 ± 0.042	1.01 ± 0.018	1.02 ± 0.02	1.05 ± 0.02
PSMD1 (UniProt Q99460)	0.902 ± 0.044	0.887 ± 0.06	0.851 ± 0.094	0.863 ± 0.11	0.848 ± 0.098	0.847 ± 0.13
HEBP2 (UniProt Q9Y5Z4)	0.978 ± 0.012	0.9687 ± 0.0064	0.952 ± 0.023	0.957 ± 0.021	0.964 ± 0.018	0.926 ± 0.042
SUPT16H (UniProt Q9Y5B9)	1.03 ± 0.016	1.01 ± 0.023	1.1 ± 0.049	1.24 ± 0.053	1.33 ± 0.055	1.46 ± 0.12
TPX2 (UniProt Q9ULW0)	1.09 ± 0.013	1.2 ± 0.077	1.23 ± 0.066	1.27 ± 0.049	1.32 ± 0.072	1.39 ± 0.049
HECA (UniProt Q9UBI9)	0.969 ± 0.029	1 ± 0.017	1.02 ± 0.049	1.034 ± 0.0078	1.06 ± 0.046	1.04 ± 0.024
UniProt Q96T23|Q96T23-2	1.07 ± 0.026	1.21 ± 0.11	1.32 ± 0.061	1.53 ± 0.18	1.67 ± 0.21	1.93 ± 0.25
UniProt Q9UIG0|Q9UIG0-2	1.04 ± 0.048	1.08 ± 0.055	1.11 ± 0.046	1.23 ± 0.074	1.3 ± 0.11	1.45 ± 0.16
MCEE (UniProt Q96PE7)	0.998 ± 0.04	1.01 ± 0.04	0.997 ± 0.046	1.06 ± 0.036	1.03 ± 0.08	1.05 ± 0.1
UniProt Q9NVI7-2	1.08 ± 0.075	1.05 ± 0.073	1.14 ± 0.18	1.29 ± 0.18	1.38 ± 0.24	1.44 ± 0.32
SLC39A10 (UniProt Q9ULF5)	0.998 ± 0.021	1.07 ± 0.045	1.01 ± 0.026	1 ± 0.029	0.985 ± 0.04	0.994 ± 0.036
UniProt Q9H773|H3BSA6	1.03 ± 0.02	1.01 ± 0.019	1.041 ± 0.0073	1.03 ± 0.015	1.01 ± 0.019	1 ± 0.022
UniProt Q96RG2|Q96RG2-2	0.9919 ± 0.0087	0.997 ± 0.048	1.02 ± 0.011	0.982 ± 0.021	1 ± 0.026	0.996 ± 0.024

Target	NP40-soluble protein abundance (concentration: 1mM)	NP40-soluble protein abundance (concentration: 2mM)	NP40-soluble protein abundance (concentration: 4mM)	NP40-soluble protein abundance (concentration: 6mM)	NP40-soluble protein abundance (concentration: 8mM)	NP40-soluble protein abundance (concentration: 10mM)
UniProt Q9P2R7|Q9P2R7-2	0.9771 ± 0.0078	0.943 ± 0.027	0.938 ± 0.011	0.977 ± 0.032	0.958 ± 0.012	0.969 ± 0.049
PSMB7 (UniProt Q99436)	0.946 ± 0.04	0.909 ± 0.061	0.906 ± 0.057	0.928 ± 0.086	0.918 ± 0.081	0.9 ± 0.13
UniProt Q96P48|Q96P48-3	0.968 ± 0.022	0.896 ± 0.14	0.983 ± 0.07	0.903 ± 0.059	0.955 ± 0.066	0.882 ± 0.062
UniProt Q9BPZ3|D6R9Y1	0.981 ± 0.02	1.01 ± 0.044	0.945 ± 0.028	0.966 ± 0.051	0.929 ± 0.014	0.9085 ± 0.0067
UniProt Q9Y2A7|Q9Y2A7-2	0.972 ± 0.026	0.974 ± 0.034	0.9706 ± 0.0091	1 ± 0.019	0.976 ± 0.02	0.985 ± 0.026
RNF114 (UniProt Q9Y508)	1.034 ± 0.0076	0.993 ± 0.021	1.03 ± 0.019	1.024 ± 0.0039	1.04 ± 0.018	1 ± 0.013
UniProt Q9BYX2|Q9BYX2-2	0.981 ± 0.013	0.9921 ± 0.0015	1 ± 0.028	0.985 ± 0.042	0.972 ± 0.012	0.9639 ± 0.0013
UniProt Q9NYU2|Q9NYU2-2	0.9826 ± 0.0098	0.9 ± 0.12	0.955 ± 0.034	0.917 ± 0.031	0.936 ± 0.04	0.895 ± 0.036
UniProt Q9P1W8|Q9P1W8-2	0.9928 ± 0.0047	1.04 ± 0.041	1.02 ± 0.018	1.0109 ± 0.00039	1.0171 ± 0.00063	1.024 ± 0.0042
BCS1L (UniProt Q9Y276)	0.966 ± 0.021	0.874 ± 0.11	0.996 ± 0.024	0.955 ± 0.035	0.982 ± 0.024	0.937 ± 0.035
GDE1 (UniProt Q9NZC3)	1.01 ± 0.043	1.02 ± 0.034	1.01 ± 0.03	1.01 ± 0.08	0.995 ± 0.05	1.01 ± 0.06
UNK (UniProt Q9C0B0)	1.071 ± 0.0069	1.12 ± 0.056	1.11 ± 0.021	1.09 ± 0.072	1.1 ± 0.045	1.11 ± 0.033
DIDO1 (UniProt Q9BTC0)	1.1 ± 0.035	1.18 ± 0.093	1.23 ± 0.043	1.28 ± 0.12	1.27 ± 0.12	1.36 ± 0.12
UniProt Q9Y520|Q9Y520-5|Q9Y520-7|E7EPN9|Q9Y520-4	1.1 ± 0.013	1.2 ± 0.092	1.2 ± 0.05	1.25 ± 0.12	1.29 ± 0.14	1.41 ± 0.17
YBX2 (UniProt Q9Y2T7)	1.02 ± 0.029	1.06 ± 0.013	1.02 ± 0.018	1.01 ± 0.029	1.01 ± 0.036	1.038 ± 0.0094
MRPL53 (UniProt Q96EL3)	0.987 ± 0.06	1.01 ± 0.023	0.986 ± 0.061	0.98 ± 0.045	1 ± 0.063	1 ± 0.066
UniProt Q9ULV4|Q9ULV4-2|Q9ULV4-3	1.07 ± 0.04	1.11 ± 0.056	1.12 ± 0.026	1.26 ± 0.015	1.33 ± 0.018	1.39 ± 0.037
NOP58 (UniProt Q9Y2X3)	1.11 ± 0.021	1.17 ± 0.013	1.17 ± 0.014	1.24 ± 0.054	1.32 ± 0.033	1.46 ± 0.057
UniProt Q99571|Q99571-2|F6SFZ6	0.986 ± 0.019	0.959 ± 0.019	0.971 ± 0.019	1.014 ± 0.0026	1.012 ± 0.0075	1.01 ± 0.039
UniProt Q96T76|Q96T76-8|Q96T76-9	0.964 ± 0.013	0.929 ± 0.082	0.972 ± 0.032	0.987 ± 0.036	1.002 ± 0.0053	0.9354 ± 0.0075
